Here are results for 44 compounds from PubChem BioAssay AID588458 (Sanford-Burnham Center for Chemical Genomics, 2011).

The whole screen tested about 360,000 compounds, of which about 3,000 (0.83%) were called active. This excerpt belongs to a sample that is enriched for actives. Unmarked numbers belong to inactive results. Rule as the data show it: active = inhibition above about 50%; inactive = the rest.

DNA (cytosine-5)-methyltransferase 1 (Homo sapiens), sequence (P26358 504-1616 limits assumed): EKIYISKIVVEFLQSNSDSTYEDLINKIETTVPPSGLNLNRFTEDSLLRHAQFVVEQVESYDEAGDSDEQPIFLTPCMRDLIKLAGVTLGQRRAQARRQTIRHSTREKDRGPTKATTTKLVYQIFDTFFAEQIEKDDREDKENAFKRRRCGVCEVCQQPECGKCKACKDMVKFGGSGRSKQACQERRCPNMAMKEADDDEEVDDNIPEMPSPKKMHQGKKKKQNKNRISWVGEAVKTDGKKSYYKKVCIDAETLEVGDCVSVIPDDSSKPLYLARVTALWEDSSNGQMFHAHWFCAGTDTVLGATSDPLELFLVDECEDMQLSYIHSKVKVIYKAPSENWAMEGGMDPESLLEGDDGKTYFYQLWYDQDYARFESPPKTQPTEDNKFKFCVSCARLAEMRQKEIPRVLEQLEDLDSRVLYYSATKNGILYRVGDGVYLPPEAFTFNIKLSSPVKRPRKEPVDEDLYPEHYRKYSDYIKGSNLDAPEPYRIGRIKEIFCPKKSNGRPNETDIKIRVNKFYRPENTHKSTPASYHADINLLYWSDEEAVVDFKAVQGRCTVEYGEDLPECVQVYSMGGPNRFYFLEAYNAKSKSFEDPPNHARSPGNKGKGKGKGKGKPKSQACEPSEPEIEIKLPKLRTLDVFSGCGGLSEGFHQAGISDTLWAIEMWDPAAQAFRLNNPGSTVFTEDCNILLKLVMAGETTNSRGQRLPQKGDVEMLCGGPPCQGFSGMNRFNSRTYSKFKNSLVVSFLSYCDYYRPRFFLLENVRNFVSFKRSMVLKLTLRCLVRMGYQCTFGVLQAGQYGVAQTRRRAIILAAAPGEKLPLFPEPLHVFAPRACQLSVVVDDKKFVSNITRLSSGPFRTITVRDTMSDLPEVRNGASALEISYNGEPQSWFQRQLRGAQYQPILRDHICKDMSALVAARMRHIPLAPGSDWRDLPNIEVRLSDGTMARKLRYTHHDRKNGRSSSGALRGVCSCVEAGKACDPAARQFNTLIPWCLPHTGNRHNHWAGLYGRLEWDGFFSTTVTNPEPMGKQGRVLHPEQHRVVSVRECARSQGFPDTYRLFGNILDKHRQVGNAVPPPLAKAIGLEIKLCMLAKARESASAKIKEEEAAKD

This test addresses DNA (cytosine-5)-methyltransferase 1 (Homo sapiens) (UniProt P26358). The experiment in a line: human DNMT1 methyltransferase inhibitors, primary screen, biochemical, molecular beacon, fluorescence, HinP1I cleavage, uHTS (AID 588458). The following applies: at 10 µM, active compounds read high.
In the case of `CC1CCN(C2=NC(=O)/C(=C/c3cn[nH]c3-c3ccccc3)S2)CC1`, the inhibition (reported as % activation of signal) was -3.21%.

In the case of `C/C(=N\Nc1ccc(S(N)(=O)=O)cc1[N+](=O)[O-])c1cccs1`, the inhibition (reported as % activation of signal) is 51% (active).

Turning to `CC(CO)N1CCS(=O)(=O)CC1` (centres undefined), the inhibition (reported as % activation of signal) was 4.55%.

Take `CC(=O)NCCc1ccc(S(=O)(=O)N(C)C2CCS(=O)(=O)C2)cc1` (centres undefined): the inhibition (reported as % activation of signal) was 0.81%.

Turning to `CCCCC(=O)N/N=C(\C)CC(=O)Nc1cc(Cl)ccc1OC`, the inhibition (reported as % activation of signal) was 2.33%.

As to `Cc1ccc2[nH]c(=O)c(-c3nc4c(C)cccn4c3NCc3ccco3)cc2c1`, the inhibition (reported as % activation of signal) is 50.4% (active).

Regarding `COc1ccc2[nH]c(=O)c(-c3noc(-c4ccc(F)cc4)n3)cc2c1`, the inhibition (reported as % activation of signal) was 95.2% (active).

As to `CN(C)CC(C)(C)CNC(=O)c1cc(Br)cc(Br)c1O`, the inhibition (reported as % activation of signal) was -5.18%.

Turning to `NC1=CC(=O)C(=O)c2cccnc21`, the inhibition (reported as % activation of signal) is 100% (active).

For the compound `COc1cccc(-n2c(N)cc(=O)nc2SCC(=O)Nc2cc(C)on2)c1`, the inhibition (reported as % activation of signal) is 0.03%.

Regarding `CC/C=C/C(=O)N1CC2(CC(c3cccc(NC(=O)CC)c3)=NO2)C[C@H]1C(N)=O` (some centres undefined), the inhibition (reported as % activation of signal) is 5.63%.

`O=C(NCC(O)c1nc2ccccc2[nH]1)c1ccc(Br)cc1` (centres undefined): the inhibition (reported as % activation of signal) is -1.63%.

Take `COc1ccc(NC(=O)COc2ccc(C(=O)OCC(=O)N(C)C3CCS(=O)(=O)C3)cc2OC)cc1` (centres undefined): the inhibition (reported as % activation of signal) is 8.48%.

For `CC(C)(C(=O)N1CCC1(C)C(=O)NS(=O)(=O)c1ccc(Br)cc1)c1ccccc1` (centres undefined), the inhibition (reported as % activation of signal) was 1.25%.

As to `O=C(COC(=O)CNS(=O)(=O)c1ccc(F)c(F)c1F)NC1CCCC1`, the inhibition (reported as % activation of signal) is 1.29%.

For the compound `C=C(Br)CN1CCN(CC(=C)Br)CC1`, the inhibition (reported as % activation of signal) was 1.67%.

For `COc1cccc(CC(=O)N2CCCC(CCC(=O)N3CCN(c4ccccn4)CC3)C2)c1` (centres undefined), the inhibition (reported as % activation of signal) is -0.42%.

On to `COc1cccc2cc(C(C)N(CCCN3CCOCC3)C(=O)Nc3ccc(Cl)cc3)oc12` (centres undefined), for which the inhibition (reported as % activation of signal) was 0.19%.

Consider `COc1ccc(CN2C[C@H]3CON(C)[C@H]3C[C@H]2c2ccc(-c3cccc(F)c3)cc2)cc1`, for which the inhibition (reported as % activation of signal) is -13.2%.

Regarding `CCC1(C)Cc2c(sc3[nH]c(=S)n(Cc4ccccc4)c(=O)c23)CO1` (centres undefined), the inhibition (reported as % activation of signal) was -3.04%.

For `Cn1cnc(C(F)(F)F)c1-c1ccc([N+](=O)[O-])cc1`, the inhibition (reported as % activation of signal) was 3.01%.

On to `O=C(CCN1C(=O)C2C3C=CC(C3)C2C1=O)Nc1ccccc1F` (centres undefined), for which the inhibition (reported as % activation of signal) was 75.5% (active).

Consider `COc1cc(C)c(C(C)C)cc1S(=O)(=O)n1ccnc1`, for which the inhibition (reported as % activation of signal) was 27.6%.

For the compound `Cc1c(C(=O)N(Cc2ccccc2)Cc2cccnc2)cnn1-c1ccc(F)cc1`, the inhibition (reported as % activation of signal) is 0.01%.

In the case of `O=C1C(Cl)=C(Oc2ccccc2)C(=O)c2ccccc21`, the inhibition (reported as % activation of signal) is 78.2% (active).

With `O=C(c1ccc(F)cc1)c1cn(Cc2ccc(F)cc2)c2cc3c(cc2c1=O)OCCO3`, the inhibition (reported as % activation of signal) is -8.26%.

Regarding `COc1cc(NS(=O)(=O)c2ccc(N/C=C(\C=O)c3nc4cc(Cl)ccc4o3)cc2)nc(OC)n1`, the inhibition (reported as % activation of signal) is -2.63%.

As to `CC1(C)CC(=O)C(C2c3ccccc3S(=O)(=O)c3ccccc32)C(=O)C1`, the inhibition (reported as % activation of signal) is 1.21%.

Take `O=C(CN1C(=O)c2cccc3cccc1c23)Nc1ccccc1`: the inhibition (reported as % activation of signal) was 6.37%.

`O=C(c1ccc(CS(=O)(=O)c2ccccc2)o1)N1CCN(c2ccccc2)CC1`: the inhibition (reported as % activation of signal) is 84.6% (active).

As to `CC1(C(=O)NCc2ccc3c(c2)OCO3)CCN1CCc1ccccc1` (centres undefined), the inhibition (reported as % activation of signal) was 0.65%.

For `CC1(Oc2cccc(F)c2)CCN(Cc2ccccc2OC(F)F)C1` (centres undefined), the inhibition (reported as % activation of signal) is 8.51%.

Take `Nc1nc2c(ncn2[C@@H]2O[C@H](CNS(=O)(=O)N3CCc4ccccc4C3)[C@@H](O)[C@H]2O)c(=O)[nH]1`: the inhibition (reported as % activation of signal) is 0.15%.

As to `O=C(COC(=O)CCC(=O)c1cccs1)NCc1ccco1`, the inhibition (reported as % activation of signal) was 72.8% (active).

Consider `C=CCN1CCN(C(=O)CCCc2ccccc2)CC1`, for which the inhibition (reported as % activation of signal) was 0.85%.

Take `O=C(Nc1nnc(C2COc3ccccc3O2)o1)c1ccc(F)cc1` (centres undefined): the inhibition (reported as % activation of signal) was 2.41%.

As for `CNc1ccc(SC#N)cc1`, the inhibition (reported as % activation of signal) was -16.1%.

Turning to `CCc1nn(-c2cc(Oc3cccc4ccccc34)nc(-c3ccccc3)n2)c(N)c1C#N`, the inhibition (reported as % activation of signal) was 56.2% (active).

Take `CCCCN1C(=O)/C(=C/C=C2/C=Cc3ccccc3N2CC)SC1=S`: the inhibition (reported as % activation of signal) was 3.13%.

As to `O=C1NCC(Nc2ccccc2)C(=O)N1` (centres undefined), the inhibition (reported as % activation of signal) is 0.4%.

On to `COC(=O)Nc1nc2ccc(Sc3ccccc3)cc2[nH]1`, for which the inhibition (reported as % activation of signal) was 23.1%.

On to `Cc1ccc2c(CC(=O)NCc3cccs3)coc2c1`, for which the inhibition (reported as % activation of signal) was 7.02%.

For the compound `CN(C)S(=O)(=O)N1CCN(c2ccc([N+](=O)[O-])cc2)CC1`, the inhibition (reported as % activation of signal) is -0.57%.

As to `CCOc1cc(NC(=S)NCc2ccco2)c(OCC)cc1NC(=O)c1ccco1`, the inhibition (reported as % activation of signal) was -8.9%.
